Experimental data from the supplement of paper PMC11732987, “Enantioselective OTUD7B fragment discovery through chemoproteomics screening and high-throughput optimisation” (Communications Chemistry, 2025).
Values without a mark were called inactive.

What was measured:
Assay in all cases: log2 ratio of Biotin-Ahx-Ub-VS probe labelling (fragment/DMSO); higher = less target engagement (more negative = stronger competition), active = hit call of the paper (q ≤ 0.05, log2 ratio ≤ -1)
Conditions in all cases: compound concentration: 200 uM; treatment time: 3 h
USP19 = target: T1, USP19 (UniProt O94966)
T1 sequence (whole entry): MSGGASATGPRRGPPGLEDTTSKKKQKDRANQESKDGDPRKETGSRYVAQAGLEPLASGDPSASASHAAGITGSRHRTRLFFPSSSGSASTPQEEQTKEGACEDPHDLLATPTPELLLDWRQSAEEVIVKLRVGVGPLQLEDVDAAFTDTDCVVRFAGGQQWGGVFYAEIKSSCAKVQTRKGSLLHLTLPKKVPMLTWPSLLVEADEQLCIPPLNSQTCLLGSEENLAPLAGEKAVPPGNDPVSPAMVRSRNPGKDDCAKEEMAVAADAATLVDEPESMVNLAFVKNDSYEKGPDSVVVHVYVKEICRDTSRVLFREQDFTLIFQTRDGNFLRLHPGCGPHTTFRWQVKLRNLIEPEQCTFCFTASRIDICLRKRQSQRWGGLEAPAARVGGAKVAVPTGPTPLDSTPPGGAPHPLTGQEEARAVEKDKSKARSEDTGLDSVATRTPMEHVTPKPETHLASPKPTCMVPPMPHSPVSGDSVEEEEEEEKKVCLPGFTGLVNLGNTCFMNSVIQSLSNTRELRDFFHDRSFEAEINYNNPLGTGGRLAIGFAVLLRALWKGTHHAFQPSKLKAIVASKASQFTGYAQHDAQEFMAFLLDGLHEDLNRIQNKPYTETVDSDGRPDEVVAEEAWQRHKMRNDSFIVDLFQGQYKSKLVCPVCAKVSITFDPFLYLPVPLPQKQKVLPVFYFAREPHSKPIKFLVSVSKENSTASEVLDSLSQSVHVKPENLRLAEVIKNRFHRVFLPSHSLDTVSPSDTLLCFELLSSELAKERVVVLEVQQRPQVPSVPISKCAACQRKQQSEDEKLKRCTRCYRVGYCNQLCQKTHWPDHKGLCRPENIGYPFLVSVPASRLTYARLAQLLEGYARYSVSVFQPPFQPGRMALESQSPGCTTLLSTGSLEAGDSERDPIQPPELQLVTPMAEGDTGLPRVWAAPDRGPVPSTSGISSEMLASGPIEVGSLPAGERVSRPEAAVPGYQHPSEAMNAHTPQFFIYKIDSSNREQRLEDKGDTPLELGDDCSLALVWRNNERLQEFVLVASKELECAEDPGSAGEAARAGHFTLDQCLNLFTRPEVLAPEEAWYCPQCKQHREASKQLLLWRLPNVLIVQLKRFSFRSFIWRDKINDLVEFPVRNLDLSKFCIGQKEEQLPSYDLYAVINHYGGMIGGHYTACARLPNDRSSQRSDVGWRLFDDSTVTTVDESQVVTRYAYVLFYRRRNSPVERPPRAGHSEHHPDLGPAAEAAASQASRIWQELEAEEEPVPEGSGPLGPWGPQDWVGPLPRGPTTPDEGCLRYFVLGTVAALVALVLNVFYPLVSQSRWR
In short: (§1)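 Fragment (200 µM) or vehicle was incubated for 3 h with triplicate HEK293T lysate samples of 495 µg, which were then treated with Biotin-Ahx-Ub-VS at 0.5 µM final for 1 h. Labelled DUBs were enriched on NeutrAvidin, digested with LysC and trypsin, and analysed by diaPASEF LC-MS/MS. Values are average log2 fragment/vehicle ratios from an unpaired t-test on global-median-normalised Spectronaut label-free quantities, using proteins with ≥2 unique peptides.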

USP22 = target: T2, USP22 (UniProt Q9UPT9)
T2 sequence (whole entry): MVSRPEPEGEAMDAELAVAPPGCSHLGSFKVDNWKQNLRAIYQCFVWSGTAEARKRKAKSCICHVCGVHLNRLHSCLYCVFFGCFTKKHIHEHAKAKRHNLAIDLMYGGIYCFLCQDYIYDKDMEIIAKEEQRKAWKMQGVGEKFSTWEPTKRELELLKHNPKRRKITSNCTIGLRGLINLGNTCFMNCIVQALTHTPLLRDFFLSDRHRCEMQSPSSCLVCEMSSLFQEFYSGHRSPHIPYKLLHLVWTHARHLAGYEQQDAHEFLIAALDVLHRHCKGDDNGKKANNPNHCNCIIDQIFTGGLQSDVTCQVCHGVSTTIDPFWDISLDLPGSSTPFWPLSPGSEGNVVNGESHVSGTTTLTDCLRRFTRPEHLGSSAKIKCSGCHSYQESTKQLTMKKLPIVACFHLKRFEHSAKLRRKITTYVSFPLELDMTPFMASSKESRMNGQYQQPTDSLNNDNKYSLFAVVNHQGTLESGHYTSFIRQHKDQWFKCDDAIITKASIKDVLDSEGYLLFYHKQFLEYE
In short: as §1

USP24 = USP24 (UniProt Q9UPU5)
Sequence of USP24 (Q9UPU5 whole entry): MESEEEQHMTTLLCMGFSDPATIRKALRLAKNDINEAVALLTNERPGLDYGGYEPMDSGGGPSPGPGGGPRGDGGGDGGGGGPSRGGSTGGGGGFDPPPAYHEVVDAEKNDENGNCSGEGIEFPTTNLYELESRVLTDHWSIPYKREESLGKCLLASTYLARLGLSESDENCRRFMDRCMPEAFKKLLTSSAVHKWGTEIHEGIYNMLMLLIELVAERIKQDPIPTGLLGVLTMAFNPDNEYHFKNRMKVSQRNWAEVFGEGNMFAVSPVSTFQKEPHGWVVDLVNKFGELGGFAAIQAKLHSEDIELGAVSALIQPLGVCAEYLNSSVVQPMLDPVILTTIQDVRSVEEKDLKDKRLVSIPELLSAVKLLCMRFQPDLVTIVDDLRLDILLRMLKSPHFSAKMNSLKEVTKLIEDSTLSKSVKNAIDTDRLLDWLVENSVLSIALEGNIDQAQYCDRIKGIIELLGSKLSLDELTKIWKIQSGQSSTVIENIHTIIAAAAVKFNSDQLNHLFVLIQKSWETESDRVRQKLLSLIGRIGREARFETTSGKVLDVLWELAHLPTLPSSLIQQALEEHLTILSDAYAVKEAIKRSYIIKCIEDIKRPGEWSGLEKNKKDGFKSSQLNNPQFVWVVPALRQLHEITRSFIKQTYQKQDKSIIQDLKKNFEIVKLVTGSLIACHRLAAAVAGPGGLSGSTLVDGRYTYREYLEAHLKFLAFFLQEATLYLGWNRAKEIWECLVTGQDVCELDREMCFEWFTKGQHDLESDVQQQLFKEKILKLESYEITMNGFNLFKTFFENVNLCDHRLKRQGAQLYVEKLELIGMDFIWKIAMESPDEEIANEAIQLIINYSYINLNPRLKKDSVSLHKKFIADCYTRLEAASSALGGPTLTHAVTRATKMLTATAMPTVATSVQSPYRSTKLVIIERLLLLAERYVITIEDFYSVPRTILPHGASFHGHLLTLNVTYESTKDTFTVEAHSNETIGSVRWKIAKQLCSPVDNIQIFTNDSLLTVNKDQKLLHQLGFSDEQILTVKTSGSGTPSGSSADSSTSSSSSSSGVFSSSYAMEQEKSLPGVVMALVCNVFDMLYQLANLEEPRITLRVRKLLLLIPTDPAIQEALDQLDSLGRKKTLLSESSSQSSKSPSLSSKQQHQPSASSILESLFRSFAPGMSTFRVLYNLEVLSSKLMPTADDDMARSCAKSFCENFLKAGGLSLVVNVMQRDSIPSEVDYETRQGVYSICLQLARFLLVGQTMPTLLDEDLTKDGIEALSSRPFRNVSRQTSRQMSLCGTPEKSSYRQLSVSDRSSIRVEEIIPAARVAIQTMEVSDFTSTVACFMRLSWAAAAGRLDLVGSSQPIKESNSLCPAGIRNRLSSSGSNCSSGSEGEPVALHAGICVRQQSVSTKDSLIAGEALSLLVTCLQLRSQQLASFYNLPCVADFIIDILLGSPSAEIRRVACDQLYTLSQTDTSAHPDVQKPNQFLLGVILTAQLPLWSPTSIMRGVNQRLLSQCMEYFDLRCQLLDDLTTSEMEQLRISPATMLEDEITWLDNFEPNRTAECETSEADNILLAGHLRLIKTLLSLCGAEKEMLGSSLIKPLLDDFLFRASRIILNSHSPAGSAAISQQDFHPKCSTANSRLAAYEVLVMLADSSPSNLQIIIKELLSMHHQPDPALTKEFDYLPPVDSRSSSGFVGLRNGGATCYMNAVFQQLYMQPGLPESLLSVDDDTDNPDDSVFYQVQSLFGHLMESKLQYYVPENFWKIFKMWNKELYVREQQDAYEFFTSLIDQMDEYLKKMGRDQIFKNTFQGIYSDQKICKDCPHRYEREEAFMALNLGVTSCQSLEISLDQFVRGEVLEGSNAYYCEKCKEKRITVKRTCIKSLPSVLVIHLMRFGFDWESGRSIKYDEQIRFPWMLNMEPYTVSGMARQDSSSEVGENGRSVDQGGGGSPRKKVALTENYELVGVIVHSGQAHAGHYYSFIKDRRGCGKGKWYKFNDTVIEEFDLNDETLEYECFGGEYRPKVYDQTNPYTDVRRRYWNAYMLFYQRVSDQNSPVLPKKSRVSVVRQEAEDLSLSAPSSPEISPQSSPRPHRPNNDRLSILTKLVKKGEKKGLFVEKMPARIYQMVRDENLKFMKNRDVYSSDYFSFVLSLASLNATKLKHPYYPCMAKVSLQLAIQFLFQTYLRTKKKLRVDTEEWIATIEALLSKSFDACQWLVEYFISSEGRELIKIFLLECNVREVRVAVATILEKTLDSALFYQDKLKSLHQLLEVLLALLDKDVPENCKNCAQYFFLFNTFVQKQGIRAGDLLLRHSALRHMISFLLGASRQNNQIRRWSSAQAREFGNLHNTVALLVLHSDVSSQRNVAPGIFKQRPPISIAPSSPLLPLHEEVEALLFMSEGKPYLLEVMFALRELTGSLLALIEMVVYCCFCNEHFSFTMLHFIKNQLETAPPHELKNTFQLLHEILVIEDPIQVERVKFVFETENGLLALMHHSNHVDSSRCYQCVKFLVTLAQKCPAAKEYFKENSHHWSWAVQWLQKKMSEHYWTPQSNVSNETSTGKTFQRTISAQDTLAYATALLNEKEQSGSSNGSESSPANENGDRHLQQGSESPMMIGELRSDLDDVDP
In short: as §1

USP25 = target: T3, USP25 (UniProt Q9UHP3)
T3 sequence (whole entry): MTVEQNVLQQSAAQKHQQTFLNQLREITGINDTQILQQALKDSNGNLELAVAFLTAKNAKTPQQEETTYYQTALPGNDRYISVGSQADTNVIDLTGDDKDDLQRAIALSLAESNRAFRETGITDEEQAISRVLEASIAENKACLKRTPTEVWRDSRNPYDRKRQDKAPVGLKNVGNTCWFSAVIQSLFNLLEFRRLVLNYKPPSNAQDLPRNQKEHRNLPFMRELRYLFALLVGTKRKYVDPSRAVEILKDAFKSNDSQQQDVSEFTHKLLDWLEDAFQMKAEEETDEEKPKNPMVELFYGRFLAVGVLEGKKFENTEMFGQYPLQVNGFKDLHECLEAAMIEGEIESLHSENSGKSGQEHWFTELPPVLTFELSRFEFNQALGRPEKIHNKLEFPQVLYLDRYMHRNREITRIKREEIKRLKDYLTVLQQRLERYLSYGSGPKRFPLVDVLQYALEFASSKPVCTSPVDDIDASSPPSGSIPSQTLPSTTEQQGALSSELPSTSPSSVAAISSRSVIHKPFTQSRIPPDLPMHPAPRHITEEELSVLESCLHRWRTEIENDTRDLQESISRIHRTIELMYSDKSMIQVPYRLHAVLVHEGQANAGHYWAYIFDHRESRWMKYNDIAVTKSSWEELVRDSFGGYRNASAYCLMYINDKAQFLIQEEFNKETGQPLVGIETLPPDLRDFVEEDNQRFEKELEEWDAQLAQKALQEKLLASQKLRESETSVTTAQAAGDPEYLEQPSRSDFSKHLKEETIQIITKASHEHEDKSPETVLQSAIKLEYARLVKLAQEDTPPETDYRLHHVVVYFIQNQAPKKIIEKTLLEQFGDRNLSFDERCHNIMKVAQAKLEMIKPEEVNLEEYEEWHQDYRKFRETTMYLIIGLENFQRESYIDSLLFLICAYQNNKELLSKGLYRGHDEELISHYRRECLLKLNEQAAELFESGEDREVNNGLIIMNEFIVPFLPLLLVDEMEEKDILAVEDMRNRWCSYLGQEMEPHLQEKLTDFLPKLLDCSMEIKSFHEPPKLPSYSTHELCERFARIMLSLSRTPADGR
In short: as §1

USP28 = target: T4, USP28 (UniProt Q96RU2)
T4 sequence (whole entry): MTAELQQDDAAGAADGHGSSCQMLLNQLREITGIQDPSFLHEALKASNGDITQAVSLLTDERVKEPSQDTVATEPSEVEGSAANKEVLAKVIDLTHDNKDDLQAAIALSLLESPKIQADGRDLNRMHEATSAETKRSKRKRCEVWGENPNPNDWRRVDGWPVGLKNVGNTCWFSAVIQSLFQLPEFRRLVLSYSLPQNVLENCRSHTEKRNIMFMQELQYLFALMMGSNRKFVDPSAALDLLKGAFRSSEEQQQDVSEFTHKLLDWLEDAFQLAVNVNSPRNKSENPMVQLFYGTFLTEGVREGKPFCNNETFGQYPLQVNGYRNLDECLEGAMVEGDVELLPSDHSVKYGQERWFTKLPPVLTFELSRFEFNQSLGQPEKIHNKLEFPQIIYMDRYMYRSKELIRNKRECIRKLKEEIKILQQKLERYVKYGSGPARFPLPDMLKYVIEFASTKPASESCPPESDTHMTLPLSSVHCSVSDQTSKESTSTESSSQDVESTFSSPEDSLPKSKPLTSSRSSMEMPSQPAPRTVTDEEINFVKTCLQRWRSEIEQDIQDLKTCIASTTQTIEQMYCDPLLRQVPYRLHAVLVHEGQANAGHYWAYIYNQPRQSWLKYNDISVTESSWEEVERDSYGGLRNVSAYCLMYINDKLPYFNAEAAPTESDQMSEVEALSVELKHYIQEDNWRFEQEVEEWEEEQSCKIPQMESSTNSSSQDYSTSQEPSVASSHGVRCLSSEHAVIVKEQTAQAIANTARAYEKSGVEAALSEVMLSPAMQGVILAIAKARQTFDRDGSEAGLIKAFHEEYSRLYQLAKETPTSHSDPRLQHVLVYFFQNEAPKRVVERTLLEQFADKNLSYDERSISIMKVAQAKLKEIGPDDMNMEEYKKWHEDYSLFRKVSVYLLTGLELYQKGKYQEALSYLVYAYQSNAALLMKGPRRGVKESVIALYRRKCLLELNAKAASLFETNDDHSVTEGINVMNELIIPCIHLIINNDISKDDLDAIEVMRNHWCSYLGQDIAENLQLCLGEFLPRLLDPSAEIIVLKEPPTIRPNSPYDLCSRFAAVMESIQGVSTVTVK
In short: as §1

Q: What does the source list for `N#Cc1ccccc1N1CCN(C(=O)CCl)CC1`?
A: log2 ratio of Biotin-Ahx-Ub-VS probe labelling (USP19): -0.813; log2 ratio of Biotin-Ahx-Ub-VS probe labelling (USP22): 0.0569; log2 ratio of Biotin-Ahx-Ub-VS probe labelling (USP24): -1.15 (active); log2 ratio of Biotin-Ahx-Ub-VS probe labelling (USP25): -0.657; log2 ratio of Biotin-Ahx-Ub-VS probe labelling (USP28): -1.05
